# Calls of active or inactive are those of the source. Unless noted, how the calls were made is not given here.
# Columns and labels:
# [1] = test system: Wnt5a (protein binding on small-molecule microarray); assay: Wnt5a binders on small-molecule microarray, primary screen, biophysical, 635/667 nm fluorescence (AID 1142); settings: 635 nm fluorescence, higher = more signal;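 further: fluorescence read at 667 nm with signal to noise per printed feature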
# [2] = cell viability in Huh7 cells, primary screen, cytotoxicity control for HCV replication inhibitor project, CellTiter-Glo luminescence, basal, 48 h (AID 1143); settings: Huh7 HCV replicon, higher = more signal, called active from +8 up or from −8 down;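 further: Huh7 hepatoma cells carrying a hepatitis C replication reporter with no stimulus; test concentration not given here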
# [3] = P. aeruginosa biofilm formation inhibitors, primary screen, PAO1 strain, BacTiter-Glo luminescence, LB-PBS (AID 1144); settings: 12 h, higher = more signal
# [4] = CREB reporter modulators without forskolin, primary screen, cell-based, PC12, CRE-LacZ reporter, unstimulated (AID 1145); settings: no forskolin, luminescence, 4.5 h, higher = more signal, called active from +8 up or from −8 down
# [5] = CREB reporter modulators under forskolin, primary screen, cell-based, PC12, CRE-LacZ reporter, forskolin-stimulated (AID 1146); settings: luminescence, 4.5 h, higher = more signal, called active from +8 up or from −8 down;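 further: PC12 cells with 6xCRE LacZ reporter stimulated by forskolin 10 µM; beta-galactosidase reporter signal reflecting CREB driven transcription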
# [6] = target: Streptavidin (Streptomyces avidinii) (UniProt P22629); assay: streptavidin binders on small-molecule microarray, primary screen, artefact control for SMM compound annotation, biophysical, 635/667 nm fluorescence (AID 1147); settings: streptavidin binding, higher = more signal;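 further: signal reflects streptavidin binding to arrayed compounds as a control protein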
# Streptavidin (Streptomyces avidinii), sequence (P22629 whole entry, looked up): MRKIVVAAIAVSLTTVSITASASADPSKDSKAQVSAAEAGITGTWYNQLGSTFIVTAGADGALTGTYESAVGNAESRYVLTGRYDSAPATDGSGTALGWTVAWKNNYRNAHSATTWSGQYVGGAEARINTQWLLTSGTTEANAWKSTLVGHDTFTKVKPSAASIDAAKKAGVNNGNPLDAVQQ
# [7] = small-molecule binders of probe aInhba, primary screen, biochemical, small-molecule microarray, 635/667 nm fluorescence (AID 1148); settings: higher = more signal;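 further: score merges 667nm spot fluorescence with signal-to-noise for antibody binding to printed compounds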
# Torsin-1A (Homo sapiens) [8] = target: Torsin-1A (Homo sapiens) (UniProt O14656); assay: torsin A binders from cell lysate, primary screen, small-molecule microarray, wild-type, 635/667 nm (AID 1149); settings: COS7 hTOR1A-WT lysate, 635 nm fluorescence, higher = more signal
# Torsin-1A (Homo sapiens), sequence (O14656 whole entry, looked up): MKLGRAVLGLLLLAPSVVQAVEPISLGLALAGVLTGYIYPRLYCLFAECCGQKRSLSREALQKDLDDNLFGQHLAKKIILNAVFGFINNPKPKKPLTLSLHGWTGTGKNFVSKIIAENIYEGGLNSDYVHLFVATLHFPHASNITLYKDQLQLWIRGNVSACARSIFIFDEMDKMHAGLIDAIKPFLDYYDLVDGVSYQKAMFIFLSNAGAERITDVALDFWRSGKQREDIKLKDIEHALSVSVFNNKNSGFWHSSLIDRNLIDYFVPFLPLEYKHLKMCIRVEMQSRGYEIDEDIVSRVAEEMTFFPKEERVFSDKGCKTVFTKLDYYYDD
# Torsin-1A (Homo sapiens) [9] = target: Torsin-1A (Homo sapiens) (UniProt O14656); assay: small-molecule binders of mutant TOR1A in lysate, primary screen, cell lysate, small-molecule microarray, COS7 lysate, 635/667 nm fluorescence (AID 1150); settings: COS7 hTOR1A mutant lysate, 635 nm fluorescence, higher = more signal;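 further: score pools 667 nm emission and signal to noise measuring lysate protein binding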
# [10] = test system: Sonic hedgehog protein (Shh); assay: small-molecule binders of Shh protein, primary screen, biochemical, small-molecule microarray, 635/667 nm fluorescence (AID 1151); settings: small-molecule microarray binding, 635 nm fluorescence; higher = more signal;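 further: Shh protein binding to compounds spotted on small-molecule microarray slides; score combines spot fluorescence intensity with signal-to-noise across triplicate slides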
# [11] = E. coli DRC41 culture turbidity changes, primary screen, E. coli filamentation inducer project, strain DRC41, OD650, 48 h (AID 1152);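 further: E. coli MC1000 strain DRC41 lacking acrAB efflux pump and sulA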; settings: E. coli DRC41 (acrAB sulA), higher = more signal, called active from +8 up or from −8 down
# [12] = small-molecule binders of probe aLefty1, primary screen, biochemical, small-molecule microarray, 635/667 nm fluorescence (AID 1153); settings: higher = more signal;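 further: score merges spot fluorescence with signal-to-noise ratio from the scanned slide images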
# [13] = PSAC antagonists in infected red cells, primary screen, cell-based, P. falciparum Indochina, OD700, 1 h (AID 1154); settings: P. falciparum Indochina infected RBC osmotic lysis, higher = more signal, called active from +8 up or from −8 down
# [14] = PSAC antagonists in infected red cells, primary screen, cell-based, P. falciparum Indochina, OD700, 2 h (AID 1155);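 further: lysis reports solute entry through the parasite surface anion channel PSAC; channel blockers reduce lysis of infected cells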; settings: P. falciparum Indochina infected erythrocytes, osmotic lysis OD700; higher = more signal, called active from +8 up or from −8 down
# [15] = osmotic lysis modulators in infected erythrocytes, primary screen, PSAC antagonist project, cell-based, P. falciparum Indochina, OD700, 3 h (AID 1156); settings: higher = more signal, called active from +8 up or from −8 down
# [16] = PSAC antagonists in infected red cells, primary screen, cell-based, P. falciparum Indochina, OD700, 18 h (AID 1157); settings: P. falciparum Indochina infected erythrocytes, osmotic lysis OD700, 18 h; higher = more signal, called active from +8 up or from −8 down
# [17] = modulators of S6 phosphorylation in cells, primary screen, cell-based, A549, cytoblot, luminescence, serum-stimulated (AID 1158); settings: A549 phospho-S6 cytoblot, 5 h, higher = more signal;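 further: serum-stimulated A549 lung adenocarcinoma cells; signal is phosphorylated S6 detected by cytoblot immunostaining with HRP secondary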
# [18] = target: NADPH oxidase 2 (Homo sapiens) (UniProt P04839); assay: NOX2-dependent H2O2 signal modulators, primary screen, NOX inhibitor project, cell-based, HEK293-NOX2, PMA-stimulated, Amplex Red fluorescence (AID 1159); settings: 45 min, higher = more signal, called active from +8 up or from −8 down; further: test concentration not given here
# NADPH oxidase 2 (Homo sapiens), sequence (P04839 whole entry, looked up): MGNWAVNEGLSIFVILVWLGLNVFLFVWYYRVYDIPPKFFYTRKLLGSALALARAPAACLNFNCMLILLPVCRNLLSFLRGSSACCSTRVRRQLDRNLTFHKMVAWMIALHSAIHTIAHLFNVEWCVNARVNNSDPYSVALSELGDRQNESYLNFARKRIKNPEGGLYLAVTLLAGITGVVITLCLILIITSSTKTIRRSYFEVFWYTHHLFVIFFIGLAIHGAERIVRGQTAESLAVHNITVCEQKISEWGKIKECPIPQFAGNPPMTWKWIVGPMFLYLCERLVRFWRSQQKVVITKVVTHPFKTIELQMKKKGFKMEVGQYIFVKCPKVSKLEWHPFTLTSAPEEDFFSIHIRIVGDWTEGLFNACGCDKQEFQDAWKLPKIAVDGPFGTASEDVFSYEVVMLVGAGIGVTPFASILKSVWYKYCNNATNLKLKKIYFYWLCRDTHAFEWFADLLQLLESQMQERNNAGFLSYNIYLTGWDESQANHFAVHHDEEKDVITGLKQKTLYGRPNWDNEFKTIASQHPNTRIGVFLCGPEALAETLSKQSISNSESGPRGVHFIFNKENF
# [19] = target: NADPH oxidase 4 (Homo sapiens) (UniProt Q9NPH5); assay: NOX4-dependent H2O2 signal modulators, primary screen, NOX inhibitor project, cell-based, HEK293-NOX4, tetracycline-induced, Amplex Red fluorescence (AID 1160); settings: 45 min, higher = more signal, called active from +8 up or from −8 down
# NADPH oxidase 4 (Homo sapiens), sequence (Q9NPH5 whole entry, looked up): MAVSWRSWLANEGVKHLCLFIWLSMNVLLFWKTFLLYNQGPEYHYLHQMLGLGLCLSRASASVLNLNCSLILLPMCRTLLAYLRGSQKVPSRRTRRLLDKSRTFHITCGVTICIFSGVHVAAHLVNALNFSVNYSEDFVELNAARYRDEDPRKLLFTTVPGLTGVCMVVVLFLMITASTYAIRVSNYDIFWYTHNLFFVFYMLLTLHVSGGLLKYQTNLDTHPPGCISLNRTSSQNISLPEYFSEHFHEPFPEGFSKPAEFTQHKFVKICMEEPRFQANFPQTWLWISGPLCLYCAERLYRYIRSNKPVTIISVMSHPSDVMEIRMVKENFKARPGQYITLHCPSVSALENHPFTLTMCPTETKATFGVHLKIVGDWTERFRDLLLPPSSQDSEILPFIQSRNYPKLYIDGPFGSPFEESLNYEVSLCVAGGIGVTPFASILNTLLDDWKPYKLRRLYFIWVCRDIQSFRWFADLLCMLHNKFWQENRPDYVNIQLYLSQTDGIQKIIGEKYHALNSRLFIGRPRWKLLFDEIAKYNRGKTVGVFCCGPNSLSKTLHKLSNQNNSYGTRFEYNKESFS
# [20] = target: NADPH oxidase 5 (Homo sapiens) (UniProt Q96PH1); assay: NOX5-dependent H2O2 signal modulators, primary screen, NOX inhibitor project, cell-based, HEK293-NOX5, Amplex Red fluorescence (AID 1161); settings: HEK293-NOX5, ionomycin, 45 min, higher = more signal
# NADPH oxidase 5 (Homo sapiens), sequence (Q96PH1 whole entry, looked up): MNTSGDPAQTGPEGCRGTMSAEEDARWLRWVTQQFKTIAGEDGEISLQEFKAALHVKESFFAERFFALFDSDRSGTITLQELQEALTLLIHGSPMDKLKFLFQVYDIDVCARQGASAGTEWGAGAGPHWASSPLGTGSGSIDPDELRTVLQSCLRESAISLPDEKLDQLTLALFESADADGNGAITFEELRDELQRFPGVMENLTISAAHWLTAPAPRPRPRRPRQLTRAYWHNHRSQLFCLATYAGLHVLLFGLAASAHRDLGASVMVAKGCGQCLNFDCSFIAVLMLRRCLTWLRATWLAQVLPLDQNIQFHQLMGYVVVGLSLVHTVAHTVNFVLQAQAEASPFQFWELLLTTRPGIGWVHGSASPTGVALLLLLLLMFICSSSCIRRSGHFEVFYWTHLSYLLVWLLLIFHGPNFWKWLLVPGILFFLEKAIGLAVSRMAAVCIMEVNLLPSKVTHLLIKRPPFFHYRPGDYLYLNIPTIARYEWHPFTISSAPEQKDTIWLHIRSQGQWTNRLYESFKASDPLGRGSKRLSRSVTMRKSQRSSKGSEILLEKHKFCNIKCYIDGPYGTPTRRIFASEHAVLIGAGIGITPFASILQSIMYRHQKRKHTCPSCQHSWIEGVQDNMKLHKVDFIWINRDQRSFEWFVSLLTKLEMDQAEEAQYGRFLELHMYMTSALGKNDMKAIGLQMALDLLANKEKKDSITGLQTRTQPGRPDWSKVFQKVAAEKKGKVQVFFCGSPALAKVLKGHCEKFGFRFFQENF
SMILES,composite z-score [1],z-score [2],z-score [3],z-score [4],z-score [5],composite z-score [6],composite z-score [7],composite z-score (Torsin-1A (Homo sapiens) [8]),composite z-score (Torsin-1A (Homo sapiens) [9]),composite z-score [10],z-score [11],composite z-score [12],z-score [13],z-score [14],z-score [15],z-score [16],z-score [17],z-score [18],z-score [19],z-score [20]
[N-]=[N+]=NCc1ccccc1[C@H]1OC(c2ccc(OCCCO)cc2)=N[C@@]1(Cc1ccccc1)C(=O)N1CCCCC1,1.5,-5.29 (inactive),0.437 (inactive),-0.16 (inactive),0.357 (inactive),0.733,0.204,0.178,0.392,0.413,0.796 (inactive),0.0331,28.4 (active),23.2 (active),1.75 (inactive),1.77 (inactive),1.3,-3.54 (inactive),-0.919 (inactive),-1.28
CO[C@H]1O[C@H](CO)[C@@H](OC(=O)Nc2cccc(F)c2)[C@H](OC(=O)Nc2ccccc2)[C@H]1OC(=O)Nc1ccccc1,0.701,-4.58 (inactive),-0.703 (inactive),-0.0484 (inactive),-1.22 (inactive),-0.0985,0.226,1.28,0.616,1.61,-0.198 (inactive),0.435,4.41 (inactive),1.13 (inactive),-0.711 (inactive),0.986 (inactive),0.627,-6.46 (inactive),-1.09 (inactive),-2.13
COc1ccccc1CN1C(=O)c2ccccc2[C@@]2(Cc3ccccc3N(CCCN(C)C)C2=O)[C@@H]1c1ccc(CO)cc1,-0.0961,-4.71 (inactive),-0.516 (inactive),-0.0243 (inactive),-0.926 (inactive),0.224,-0.19,-0.0118,0.0265,0.243,2 (inactive),-0.152,0.599 (inactive),-0.678 (inactive),-0.795 (inactive),-1.1 (inactive),2.55,-0.841 (inactive),-1.61 (inactive),1.51
O=C1N(CCS(=O)(=O)c2ccccc2)c2ccccc2[C@@H]2OC(c3ccc(OCCCO)cc3)=N[C@]12Cc1ccccc1,-0.0372,-3.61 (inactive),-0.157 (inactive),1.26 (inactive),-1.77 (inactive),0.14,0.0091,0.422,0.208,1.95,0.0442 (inactive),-0.081,30.9 (active),24.6 (active),2.85 (inactive),6.38 (inactive),2.01,-2.55 (inactive),0.645 (inactive),-1.18
CN1C(=O)C2C=CC(C(O)c3ccccc3)N(N3CCCCC3)C2C1=O (stereo not given),0.691,0.573 (inactive),-0.127 (inactive),0.819 (inactive),0.584 (inactive),0.479,0.0301,0.305,1.14,-0.689,-2 (inactive),0.0971,0.15 (inactive),0.913 (inactive),0.302 (inactive),0.827 (inactive),-0.965,-0.121 (inactive),-1.01 (inactive),-1.08
COCCCNC(=O)[C@@H]1c2ccccc2C(=O)N(Cc2ccccc2)[C@H]1c1ccc(CO)cc1,0.23,0.285 (inactive),0.397 (inactive),0.648 (inactive),-1.01 (inactive),0.158,0.343,0.662,1.29,0.857,-0.134 (inactive),0.603,0.481 (inactive),-0.307 (inactive),0.239 (inactive),0.129 (inactive),-0.0034,-0.694 (inactive),0.572 (inactive),-2.19
CCCCCN1CC=CC23O[C@@H]4C=CCOC(=O)[C@@H]4[C@H]2C(=O)N(C(C)CO)[C@@H]3C1=O (stereo not given in full),-0.614,0.463 (inactive),0.397 (inactive),-0.216 (inactive),-0.315 (inactive),-0.541,-0.128,0.909,-0.979,-0.424,-0.0744 (inactive),-0.103,0.59 (inactive),0.531 (inactive),0.136 (inactive),0.0638 (inactive),1.43,0.503 (inactive),0.306 (inactive),0.938
CN(C)C(=O)[C@]1(Cc2ccccc2)N=C(c2ccc(OCCCO)cc2)O[C@@H]1c1ccccc1N=[N+]=[N-],0.435,-4.22 (inactive),0.54 (inactive),-0.459 (inactive),-1.58 (inactive),1.06,0.143,0.37,0.523,0.0841,0.554 (inactive),0.008,32.4 (active),34.9 (active),1.96 (inactive),4.27 (inactive),0.0986,-1.46 (inactive),-0.242 (inactive),-1.36
CC(C)C(=C=CC[C@H](O)c1ccc(CO)o1)CCO,-0.0164,0.243 (inactive),-0.0587 (inactive),1.87 (inactive),1.33 (inactive),0.0515,-0.0963,0.385,0.291,1.71,-0.543 (inactive),0.0494,1.77 (inactive),0.408 (inactive),0.186 (inactive),-0.012 (inactive),-0.516,0.228 (inactive),-0.345 (inactive),-0.21
OCC1C=C(/C=C/c2ccccc2)CN1Cc1ccccc1Br (stereo not given),0.307,-2.1 (inactive),0.0784 (inactive),0.856 (inactive),-0.181 (inactive),0.828,0.126,-0.205,0.818,1.39,0.785 (inactive),0.457,6.56 (inactive),0.673 (inactive),1.17 (inactive),0.499 (inactive),0.0524,0.887 (inactive),-2.84 (inactive),-0.691
C=CCN1C(=O)[C@]2(O[C@H](CCO)[C@@H]([Si](C)(C)c3ccc(OC)cc3)[C@@H]2C)c2cc(N(C=O)c3ccccc3)ccc21,-0.223,-7.67 (inactive),-0.2 (inactive),32.2 (active),-3.14 (inactive),0.0699,-0.082,-0.376,0.0507,0.572,0.35 (inactive),0.0774,9.23 (active),3.66 (inactive),-0.452 (inactive),2.29 (inactive),1.53,0.474 (inactive),0.446 (inactive),0.327
CCOc1cc(C(O)C2C=CC3C(=O)N(c4ccccc4)C(=O)C3N2Nc2ccc(C(C)C)cc2)ccc1O (stereo not given),0.12,-1.15 (inactive),-0.941 (inactive),1.96 (inactive),0.193 (inactive),0.809,-0.0375,0.159,0.57,0.323,-1.97 (inactive),0.469,11.5 (active),1.8 (inactive),1.74 (inactive),1.42 (inactive),-0.729,-3.06 (inactive),-4.82 (inactive),-5.07
C=CCN1Cc2ccccc2[C@@H]2OC(c3ccc(OCCCO)cc3)=N[C@]2(CCS(=O)(=O)c2ccccc2)C1=O,1.02,-2.93 (inactive),-0.491 (inactive),2.65 (inactive),-0.821 (inactive),0.316,0.122,0.625,0.969,1.77,0.576 (inactive),0.415,27.2 (active),20.3 (active),2.26 (inactive),3.22 (inactive),-0.0454,-1.38 (inactive),0.827 (inactive),0.0284
COc1cc(OC)c(C(O)C2C=CC3C(=O)NC(=O)C3N2Nc2ccccn2)cc1Br (stereo not given),0.364,0.996 (inactive),-0.874 (inactive),-0.326 (inactive),-0.527 (inactive),-0.118,-0.0791,-0.105,0.197,0.754,-0.718 (inactive),-0.172,1.54 (inactive),0.783 (inactive),0.332 (inactive),0.876 (inactive),-0.732,-0.0691 (inactive),-2.81 (inactive),-2.05
COc1ccccc1CN1C(=O)c2ccccc2[C@@H](C(=O)NCc2ccccc2)[C@@H]1c1ccc(CO)cc1,-0.13,-0.107 (inactive),1.29 (inactive),0.648 (inactive),-1.35 (inactive),-0.515,-0.176,0.408,0.48,0.496,-0.0367 (inactive),0.148,1.8 (inactive),0.566 (inactive),0.708 (inactive),0.205 (inactive),0.161,-1.11 (inactive),0.148 (inactive),-0.707
C=CCNC(=O)[C@H]1[C@@H]2C(=O)O[C@@H](c3ccccc3)[C@@H](c3ccccc3)N2[C@@H](c2ccc(O)cc2)[C@]12C(=O)Nc1ccc(C#CCCO)cc12,-0.169,0.0368 (inactive),0.722 (inactive),0.452 (inactive),-0.67 (inactive),-0.374,-0.152,-0.944,-0.187,0.717,0.605 (inactive),0.117,5.56 (inactive),0.608 (inactive),-0.763 (inactive),0.443 (inactive),-0.0803,0.67 (inactive),-0.436 (inactive),0.603
CCOC(=O)C1=C[C@@H](C(C)C)N(S(=O)(=O)c2ccc(C)cc2)[C@H]1c1ccccc1F,0.197,-2.77 (inactive),-0.0791 (inactive),-0.527 (inactive),-0.0445 (inactive),1.08,0.0816,0.345,1.15,0.394,-1.02 (inactive),0.389,0.21 (inactive),0.668 (inactive),-0.422 (inactive),0.587 (inactive),-0.851,0.173 (inactive),-0.957 (inactive),1.06

# From PubChem BioAssay
